FLuc counter: inhibits or activates purified firefly luciferase, miR-21 counter-screen. 360,000 compounds, 6.9% hits. P08659. Potency, µM (top dose mostly 57.5 µM), for inactives: top-dose activity change, negative = inhibition, hits mostly inhibitors. AID 588342. purified FLuc, Km substrates, luminescence inhibition;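 also: plate controls were vehicle for no effect and reference inhibitor for full effect; nearly all actives have a fitted effect of over 55% in size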
Target sequence (P08659 whole entry, looked up): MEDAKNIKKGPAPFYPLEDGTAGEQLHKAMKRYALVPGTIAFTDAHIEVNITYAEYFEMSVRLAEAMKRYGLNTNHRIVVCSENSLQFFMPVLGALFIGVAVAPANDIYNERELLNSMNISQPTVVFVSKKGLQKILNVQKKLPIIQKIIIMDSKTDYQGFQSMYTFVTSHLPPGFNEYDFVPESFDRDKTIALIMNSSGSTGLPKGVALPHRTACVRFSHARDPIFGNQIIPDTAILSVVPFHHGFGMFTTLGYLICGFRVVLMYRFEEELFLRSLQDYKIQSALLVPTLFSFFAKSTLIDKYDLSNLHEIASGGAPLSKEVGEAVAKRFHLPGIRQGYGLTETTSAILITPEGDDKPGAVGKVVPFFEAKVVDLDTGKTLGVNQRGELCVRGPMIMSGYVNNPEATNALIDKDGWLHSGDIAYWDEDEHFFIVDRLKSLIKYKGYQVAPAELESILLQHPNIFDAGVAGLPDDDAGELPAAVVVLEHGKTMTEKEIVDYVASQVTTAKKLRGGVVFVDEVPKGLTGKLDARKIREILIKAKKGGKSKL
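Purified P. pyralis luciferase, 10 nM final, with Km-level 10 uM D-luciferin and 10 uM ATP in 50 mM Tris acetate pH 7.5, 10 mM Mg acetate, 0.01% Tween-20, 0.05% BSA; 6-point qHTS titration about 60 µM downward; luminescence read.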
SMN2 splice enh: increases expression of the SMN2 splice variant; HEK293 SMN2-luciferase splicing reporter, luminescence, 30-36 h; Potency, µM (top dose mostly 46.1 µM), for the others: at the top dose activity change, positive = activation, most hits filed as activators; 210,000 compounds, 2.8% hits; AID 1458; also: % of control where 0% means no effect; nearly all actives have a fitted effect of over 55% in size
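qHTS luciferase splicing reporter: luminescence rises when SMN2 exon 7 is included in transfected HEK293 cells. Compound exposure lasted 30-36 h at 37C, with 4.5 mM final sodium butyrate as control, followed by a ONE-Glo read.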
ELG1 genotoxic: genotoxicity induction in ELG1-luciferase HEK293T cells; AID 504466; HEK293T ELG1-luciferase reporter, luminescence, 16 h; 330,000 compounds, 1.3% hits; Potency, µM (titrated, usually from 46 µM), for inactives: top-dose activity change, positive = activation, hits mostly activators; also: % of control where 0% means no effect; nearly all actives have a fitted effect of over 60% in size
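HEK293T cells expressing luciferase-tagged ELG1 were exposed to compound or DMSO vehicle for 16 hr at 37 °C and 5% CO2. Luciferase activity was then measured with ONE-Glo after 30 min at room temperature.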
Rab9 prom act: activates the Rab9 promoter; Huh7 Rab9 promoter-luciferase reporter, luminescence, 24 h; Potency, µM (highest dose often 9.22 µM), for inactives: top-dose activation, negative = inhibition, most hits filed as activators; 320,000 compounds, 2.8% hits; AID 485297; also: % of control where 0% means no effect; nearly all actives have a fitted effect of over 60% in size
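Luciferase signal after 10 min detection reagent at ambient indicates Rab9 promoter upregulation; stably transfected Huh7 cells were treated 24 h with compound in DMSO at 37 °C, 5% CO2.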
NPC1 prom act: activators of NPC1 promoter; Huh7 NPC1 promoter luciferase reporter, 24 h; Potency, µM (series often up to 9.22 µM), without a hit: top-dose activation, most hits filed as activators; 320,000 compounds, 2.4% hits; also: % of control where 0% means no effect; nearly all actives have a fitted effect of over 60% in size
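Cells: Huh7 expressing luciferase under the NPC1 promoter, 1500/well. Seeded 2 h, compound added, incubated 24 h at 37 °C. Luciferase reagent, 10 min ambient, then luminescence.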
KinaseGlo FLuc: counter-screen: inhibitors of Kinase-Glo firefly luciferase; 200,000 compounds, 0.28% hits; Kinase-Glo luciferase, ATP luminescence, 8 min; AID 1379; Potency, µM (highest dose often 38.3 µM), inactives show at the highest dose activity change, negative = inhibition, most hits filed as inhibitors; Q27757; also: % is scaled to controls: 0 for no effect and ±100 for the full control effect; nearly all actives have a fitted effect of over 60% in size
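Compounds were added to a substrate mix at pH 7.2 (50 mM imidazole, 10 uM ATP, within the enzyme's linear range), followed by Kinase-Glo detection reagent; luminescence was measured after 8 minutes at ambient temperature.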
The depositor's hits bear a star; ? = inconclusive; . = no result shown; [ ] = remark or other dose. An excerpt weighted towards active compounds, which were near 7.5% of everything screened. Calls follow the shape of the dose curve; as a rule, active = well fitted curve in the direction sought with a large enough effect; inconclusive = small, poorly fitted or top-dose-only effect, or another doubt; inactive = no such curve, though single readings can be large; an effect the other way counts as inactive or inconclusive. Potency is read from the fitted curve at half-maximal effect.

SMILES | FLuc counter | SMN2 splice enh | ELG1 genotoxic | Rab9 prom act | NPC1 prom act | KinaseGlo FLuc
COC(=O)c1ccc([N+](=O)[O-])cc1N1C(=O)C2C3CCC(C3)C2C1=O (centres undefined) | 1.0% | -7.7% | -2.4% | -0.3% | 18.2% | 2.0%
Cc1ccc(NC(=O)Cn2c(C)cc(C)c(C#N)c2=O)cc1 | 3.5% | . | . | . | . | .
Cn1c2ccccc2c(=O)c2cc(C#Cc3ccc(N)cc3)ccc21 | 6.01µM* | . | 6.2% | ? | ? | .
CCn1c(O)c(N=Nc2ccc3ccccc3n2)c2ccccc21 | 3.01µM* | . | 5.8µM* | 1.12µM* | 3.16µM* | .
COc1ccccc1NC(=O)NC1(C(=O)N2CCC(C)CC2)CCCCC1 | 2.1% | . | -0.5% | 0.2% | -0.2% | .
C=CCn1c(-c2cccc3ccccc23)n[nH]c1=S | 2.6% | -25.2% | -1.0% | -22.3% | -0.5% | 0.9%
NC(=O)c1ccccc1NC(=O)Nc1ccc(F)c(Cl)c1 | 9.53µM* | 17.5% | 5.2% | 0.1% | -2.3% | ?
O=[N+]([O-])c1ccc(SCc2ccncc2)nc1 | 3.4% | . | 0.7% | -2.9% | -7.2% | .
Cc1cc(/C=N/Nc2nc(N)ncc2[N+](=O)[O-])c(C)n1-c1cccc(C(F)(F)F)c1 | 1.51µM* | . | ? | 0.447µM* | 0.891µM* | .
Nc1c(Cl)ncnc1N/N=C/c1ccncc1 | 0.1% | . | -0.6% | -6.0% | -2.8% | .
Cn1c(=O)c2c(ncn2CC(COCc2ccccc2)OCc2ccccc2)n(C)c1=O (centres undefined) | 5.3% | . | -3.5% | -1.0% | -1.4% | .
COc1ccccc1-n1c(=O)oc2ccc(Cl)cc2c1=O | 13.5µM* | . | 5.7% | 3.6% | ? | -3.3%
CCN1CCN(c2ccc(NC(=O)c3ccco3)cc2Cl)CC1 | 16.9µM* | . | ? | ? | ? | .
Cc1cccn2c(=O)c(C(=O)NCCc3ccc(S(N)(=O)=O)cc3)c(O)nc12 | 3.5% | -12.8% | . | . | . | .
COc1cc(OC)cc(-c2oc3cccnc3c2C#CCCO)c1 | -3.5% | . | 1.8% | -2.3% | 0.0% | .
COc1ccc(NC(=S)Nc2ccc(N)c([N+](=O)[O-])c2)cc1 | ? | 15.8µM* | ? | 11.8% | 9.3% | -4.2%
CN(C)c1ccc(-c2nc3cc(N)ccc3o2)cc1 | 0.19µM* | . | 0.517µM* | 0.316µM* | 0.316µM* | .
O=C(OCc1nc2ccccc2s1)c1ccc(Br)s1 | 19µM* | -14.3% | 3.9% | 14.2% | 12.1% | -7.8%
CCc1ccc(NC(=O)CN(Cc2ccccc2)S(=O)(=O)c2ccc3nc(C)sc3c2)cc1 | -2.8% | . | . | . | . | .
CCc1ccc(/C=C2/C(=O)NC(=O)N2C(C)=O)cc1 | 8.49µM* | . | 11.6% | 27.8% | 15.2% | .
O=c1sc2ccccc2n1CCOc1ccccc1 | 13.5µM* | ? | 20.6µM* | ? | ? | -10.4%
O=C(COc1ccc(Cl)cc1)OCc1csc(Nc2ccccc2)n1 | -17.4% | -7.5% | 2.3% | -2.0% | -1.2% | 1.3%
COc1ccc(CNC(=O)c2cc(-c3ccc(C)c(C)c3)n[nH]2)cc1 | 10.7µM* | . | . | . | . | .
Cc1ccc(-n2nc(-c3ccccc3)cc2Nc2ccccc2N)cc1 | ? | -2.7% | -2.9% | -0.8% | 1.3% | -3.2%
CCCNC(=S)Nc1ccc(Br)cc1 | ? | 23.7% | 0.7% | 9.5% | 3.0% | 1.1%
SMILES | FLuc counter | SMN2 splice enh | ELG1 genotoxic | Rab9 prom act | NPC1 prom act | KinaseGlo FLuc
CC(=O)c1cccc(NC(=O)Cn2nc(C(F)(F)F)c3c2CCC3)c1 | -2.5% | -27.6% | . | . | . | .
CCCN1CCC(=O)N([C@H](CSc2ccccc2)c2ccccc2)CC1 | ? | . | 13.8% | ? | ? | .
Cc1cccc(/C=N/N2CCN(c3ccccc3)CC2)c1 | 7.57µM* | 17.8µM* | ? | ? | ? | -5.0%
CSc1cccc(-c2nnc(NC(=O)c3cccc(N4C(=O)CCC4=O)c3)o2)c1 | 26.9µM* | . | -10.3% | -2.6% | 0.1% | .
CC1CCCN(c2ccc(C(=O)NCc3cccs3)cn2)C1 (centres undefined) | 19µM* | 12.6µM* | ? | ? | ? | -3.4%
COc1ccc(-n2c(C)cc(C(=O)CSc3ccc(NC(C)=O)cc3)c2C)cc1 | ? | -32.8% | 4.3% | 19.4% | 28.2% | 2.7%
O=C(/C=C/c1ccc(Cl)cc1Cl)Nc1ccc(CN2CCOCC2)cc1 | 7.57µM* | -76.6% | 8.6% | -21.7% | -7.7% | -0.3%
Cc1onc(-c2ccccc2Cl)c1C(=O)NC(=S)NCC(=O)c1ccccc1 | ? | -15.9% | ? | 19.6% | -0.1% | 2.2%
c1ccc(SCc2cc(-c3ccccc3)no2)cc1 | 8.49µM* | 247.0% | ? | 2.51µM* | 3.55µM* | 0.3%
CN1CCC(NC(=O)c2cnn3c2NC(=C2CC2)C=C3C(F)F)CC1 | 2.7% | . | . | . | . | .
CC(C)(C)c1ccc(C(=O)Nc2ncn[nH]2)cc1 | 9.53µM* | 10µM* | ? | 2.51µM* | 2.24µM* | -17.1%
O=C(NC(=S)Nc1ccc(S(=O)(=O)Nc2ncccn2)cc1)c1ccc(Br)cc1 | -2.1% | . | -0.5% | -1.4% | -1.8% | 0.1%
Cc1ccc(Cn2ccc(NC(=O)c3noc4c3CCCCC4)n2)cc1 | ? | -32.0% | 2.0% | 0.7% | 16.3% | -2.5%
CC(C)OC(=O)c1ccc(COC(=O)c2cnccn2)cc1 | 7.57µM* | -7.5% | 2.1% | 0.1% | 0.6% | -10.8%
Cc1cccc(-c2nnc(SCc3ccccc3)o2)c1 | 10.7µM* | ? | ? | ? | ? | -2.4%
CCC(C)n1c(/C=C/c2ccccc2)nc2ccccc21 (centres undefined) | 12µM* | 13.4% | 0.3% | 3.1% | -1.5% | 1.3%
O=C(/C=C/c1ccc(Cl)cc1)NC(=S)Nc1ccc(CN2CCOCC2)cc1 | 0.4% | . | ? | -2.4% | -11.0% | -1.5%
CCCC(=O)Nc1cccc(-c2nc3ccccc3c(=O)o2)c1 | 1.35µM* | . | -4.1% | 17.1% | 1.1% | -15.2%
CN(c1ccccc1)S(=O)(=O)c1cccc(NC(=O)c2ccc(=O)[nH]n2)c1 | . | . | -5.4% | . | . | .

High-throughput results deposited in PubChem BioAssay by National Center for Advancing Translational Sciences (NCATS).
